In PubChem BioAssay AID1159580 (chemical genetic matrix, 2015):
Several values for one entry are separate records, joined by “and”; a condition that tells them apart may be missing. Equal values may be shown once. Hit rate of the full screen: of about 5,500 compounds, about 2,000 (36%) were called active. About 18% were inconclusive and are not listed. No stated cut-off is given here; in the data, active means normalized growth mostly below about 0.91 (no sharp cut-off); inconclusive means no clear call, values can overlap the other calls; inactive means mostly above about 0.92. The list shows a part of the results.

Test: chemical genetic growth profiling, strain panel (AID 1159580);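 further: tested at 20 µM; growth read once vehicle control cultures reached saturation at 30 °C; 1 = growth at the plate median or of vehicle wells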
Settings: S. cerevisiae deletion strains, growth OD

Measured: normalized growth

CC1(C)O[C@@H]2CC3C4C[C@H](F)C5=CC(=O)CC[C@]5(C)C4[C@@H](O)C[C@]3(C)[C@]2(C(=O)CO)O1 (stereo partly specified)
inactive: locus YAL013W, strain DEP1, stronger effect = lower value 1.02 | locus YAL021C, strain ccr4, stronger effect = lower value 0.971 | locus YAL026C, strain drs2, stronger effect = lower value 1.01 | locus YAL030W, strain snc1, stronger effect = lower value 1.01 | locus YBL061C, strain skt5, stronger effect = lower value 1.01 | locus YBR009C, strain hhf1, stronger effect = lower value 1 | locus YBR021W, strain FUR4, stronger effect = lower value 1.02 | locus YBR023C, strain chs3, stronger effect = lower value 1 | locus YBR171W, strain sec66, stronger effect = lower value 1.01 | locus YBR229C, strain ROT2, stronger effect = lower value 1.01 | locus YBR231C, strain swc5, stronger effect = lower value 1 | locus YBR279W, strain paf1, stronger effect = lower value 0.994 | locus YCL011C, strain gbp2, stronger effect = lower value 1 | locus YCL016C, strain dcc1, stronger effect = lower value 0.992 | locus YCL029C, strain bik1, stronger effect = lower value 1.01 | locus YCL069W, strain vba3, stronger effect = lower value 1 | locus YCR088W, strain abp1, stronger effect = lower value 1.01 | locus YDL005C, strain med2, stronger effect = lower value 1.03 | locus YDL035C, strain GPR1, stronger effect = lower value 1.01 | locus YDL040C, strain nat1, stronger effect = lower value 1.01 | locus YDL074C, strain BRE1, stronger effect = lower value 1.04 | locus YDL101C, strain DUN1, stronger effect = lower value 1.02 | locus YDL134C, strain PPH21, stronger effect = lower value 1.01 | locus YDL185W, strain tfp1, stronger effect = lower value 1.01 | locus YDL192W, strain arf1, stronger effect = lower value 1.01 | locus YDR001C, strain nth1, stronger effect = lower value 1 | locus YDR069C, strain doa4, stronger effect = lower value 1.01 | locus YDR101C, strain arx1, stronger effect = lower value 0.998 | locus YDR137W, strain rgp1, stronger effect = lower value 0.995 | locus YDR150W, strain NUM1, stronger effect = lower value 1.03 | locus YDR159W, strain sac3, stronger effect = lower value 0.939 | locus YDR162C, strain NBP2, stronger effect = lower value 1.03 | locus YDR195W, strain ref2 0.991 | locus YDR297W, strain sur2, stronger effect = lower value 1.01 | locus YDR318W, strain mcm21, stronger effect = lower value 0.999 | locus YDR334W, strain swr1, stronger effect = lower value 1.01 | locus YDR335W, strain msn5, stronger effect = lower value 1 | locus YDR388W, stronger effect = lower value 1.01 | locus YDR392W, strain spt3, stronger effect = lower value 0.931 | locus YDR502C, strain sam2, stronger effect = lower value 1 | locus YEL003W, strain gim4, stronger effect = lower value 0.999 | locus YEL037C, strain rad23, stronger effect = lower value 1.01 | locus YEL061C, strain CIN8 (second series), stronger effect = lower value 1.01 | locus YEL061C, strain CIN8, stronger effect = lower value 1.01 | locus YER015W, strain faa2, stronger effect = lower value 1.01 | locus YER016W, strain bim1, stronger effect = lower value 1 | locus YER110C, stronger effect = lower value 0.998 | locus YER111C, strain swi4, stronger effect = lower value 1 | locus YER155C, strain BEM2 (second series), stronger effect = lower value 1.03 | locus YER155C, strain BEM2, stronger effect = lower value 1 | locus YER167W, strain BCK2, stronger effect = lower value 1.01 | locus YFR010W, strain ubp6, stronger effect = lower value 1.01 | locus YGL078C, strain dbp3, stronger effect = lower value 0.995 | locus YGL086W, strain mad1, stronger effect = lower value 1 | locus YGL167C, strain pmr1, stronger effect = lower value 0.996 | locus YGL173C, strain kem1, stronger effect = lower value 1.02 | locus YGL227W, strain vid30, stronger effect = lower value 1 | locus YGL240W, strain doc1, stronger effect = lower value 1 | locus YGL248W, strain PDE1, stronger effect = lower value 1.01 | locus YGL253W, strain hxk2, stronger effect = lower value 1 | locus YGR078C, strain PAC10, stronger effect = lower value 1.02 | locus YGR135W, strain pre9, stronger effect = lower value 1 | locus YGR229C, strain SMI1, stronger effect = lower value 1.02 | locus YGR252W, strain gcn5, stronger effect = lower value 0.983 | locus YHR013C, strain ard1, stronger effect = lower value 0.994 | locus YHR027C, strain rpn1, stronger effect = lower value 1.02 | locus YHR030C, strain SLT2, stronger effect = lower value 1 and 1.02 | locus YHR079C, strain IRE1 (second series), stronger effect = lower value 0.999 | locus YHR079C, strain IRE1, stronger effect = lower value 1.03 | locus YHR094C, strain hxt1, stronger effect = lower value 1.01 | locus YHR129C, strain ARP1, stronger effect = lower value 1.01 | locus YHR142W, strain chs7, stronger effect = lower value 1 | locus YHR200W, strain rpn10, stronger effect = lower value 1.01 | locus YIL066C, strain RNR3, stronger effect = lower value 1 | locus YIL073C, strain SPO22, stronger effect = lower value 1.01 | locus YIL125W, strain kgd1, stronger effect = lower value 0.995 | locus YIR030C, strain dcg1, stronger effect = lower value 1.01 | locus YJL092W, strain hpr5, stronger effect = lower value 1.02 | locus YJL095W, strain BCK1 (second series), stronger effect = lower value 1.01 | locus YJL095W, strain BCK1, stronger effect = lower value 0.999 and 1.02 | locus YJL115W, strain asf1, stronger effect = lower value 1.01 | locus YJL129C, strain trk1, stronger effect = lower value 1.02 | locus YJL134W, strain LCB3, stronger effect = lower value 1.01 | locus YJL154C, strain vps35, stronger effect = lower value 1.01 | locus YJL164C, strain tpk1, stronger effect = lower value 0.982 | locus YJL166W, strain qcr8, stronger effect = lower value 1.01 | locus YJL168C, strain set2, stronger effect = lower value 1.01 | locus YJL187C, strain SWE1 (second series), stronger effect = lower value 1.01 | locus YJL187C, strain SWE1, stronger effect = lower value 1.01 | locus YJR043C, strain POL32, stronger effect = lower value 0.994 | locus YJR066W, strain TOR1, stronger effect = lower value 0.957
